According to article PMC7862700, “An all-to-all approach to the identification of sequence-specific readers for epigenetic DNA modifications on cytosine”:

Experiments:
Assay in all cases: DAPPL (digital affinity profiling via proximity ligation, sequencing); 10 mM Tris-HCl pH 7.5, 50 mM NaCl, 1 mM DTT, 4% glycerol, room temperature, 30 min; GST-TFs on glutathione beads, 16-mer random dsDNA library, 0.1% formaldehyde crosslink after washing; high values mean tight binding
Conditions in all cases: protein: recombinant; tags: N-terminal GST; dsDNA, one strand shown
FLI1 = target: T1, FLI1 (Homo sapiens, UniProt Q01543 1-452)
T1 sequence: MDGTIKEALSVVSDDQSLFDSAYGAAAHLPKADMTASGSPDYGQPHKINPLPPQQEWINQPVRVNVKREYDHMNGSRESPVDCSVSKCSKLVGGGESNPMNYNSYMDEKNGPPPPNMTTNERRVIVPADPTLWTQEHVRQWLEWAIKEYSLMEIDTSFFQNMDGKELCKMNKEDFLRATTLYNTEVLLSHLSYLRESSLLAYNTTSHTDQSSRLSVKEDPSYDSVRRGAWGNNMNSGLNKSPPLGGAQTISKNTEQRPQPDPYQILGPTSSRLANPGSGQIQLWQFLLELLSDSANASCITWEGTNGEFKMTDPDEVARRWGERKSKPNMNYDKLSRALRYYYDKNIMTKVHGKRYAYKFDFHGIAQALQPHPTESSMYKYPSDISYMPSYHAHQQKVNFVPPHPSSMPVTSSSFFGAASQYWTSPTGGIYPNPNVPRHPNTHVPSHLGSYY
Method in brief: (§1)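 Human transcription factors fused to GST were expressed in yeast, captured on glutathione beads, given DNA barcodes and pooled with a GST-only negative control. Pools were incubated with 200 nmole of a 16-mer random double-stranded DNA library in Tris/NaCl/DTT/glycerol buffer at room temperature for 30 min. They were then washed, crosslinked with 0.1% formaldehyde, proximity-ligated (BsaI/T4 ligase, 1 h, 37 °C), PCR-amplified and sequenced on an Illumina NextSeq500. Binding signal is each 6-mer's read frequency for a factor divided by its frequency for the GST control.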

ELK1 = target: T2, ELK1 (Homo sapiens, UniProt P19419 1-428)
T2 sequence: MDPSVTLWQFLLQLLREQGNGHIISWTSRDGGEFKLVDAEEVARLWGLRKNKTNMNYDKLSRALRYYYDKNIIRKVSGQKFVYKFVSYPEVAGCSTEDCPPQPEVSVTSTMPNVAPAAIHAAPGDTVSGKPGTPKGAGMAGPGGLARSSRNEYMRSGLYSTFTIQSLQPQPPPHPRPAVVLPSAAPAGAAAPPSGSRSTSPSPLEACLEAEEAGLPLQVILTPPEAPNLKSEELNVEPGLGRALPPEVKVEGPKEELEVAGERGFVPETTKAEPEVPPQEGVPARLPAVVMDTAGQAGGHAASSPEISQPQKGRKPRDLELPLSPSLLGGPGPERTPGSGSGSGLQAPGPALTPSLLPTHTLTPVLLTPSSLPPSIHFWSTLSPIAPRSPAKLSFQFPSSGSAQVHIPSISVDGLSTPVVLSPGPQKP
Method in brief: as §1

ERG = target: T3, ERG (Homo sapiens, UniProt P11308 1-479)
T3 sequence: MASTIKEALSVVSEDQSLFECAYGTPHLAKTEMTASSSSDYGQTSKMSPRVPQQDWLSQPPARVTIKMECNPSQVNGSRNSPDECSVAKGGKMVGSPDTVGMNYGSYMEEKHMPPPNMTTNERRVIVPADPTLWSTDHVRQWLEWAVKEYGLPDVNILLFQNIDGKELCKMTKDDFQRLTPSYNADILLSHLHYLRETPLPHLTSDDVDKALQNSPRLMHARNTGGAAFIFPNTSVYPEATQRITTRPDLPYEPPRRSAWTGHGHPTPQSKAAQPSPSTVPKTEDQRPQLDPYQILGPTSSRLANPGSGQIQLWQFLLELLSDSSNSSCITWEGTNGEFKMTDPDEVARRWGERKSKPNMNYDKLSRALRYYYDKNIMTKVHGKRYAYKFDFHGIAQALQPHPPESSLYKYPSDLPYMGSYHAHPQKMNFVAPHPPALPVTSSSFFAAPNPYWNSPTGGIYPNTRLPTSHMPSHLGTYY
Method in brief: as §1

ELF1 = ELF1 (Homo sapiens, UniProt P32519 1-619)
ELF1, sequence (P32519 whole entry): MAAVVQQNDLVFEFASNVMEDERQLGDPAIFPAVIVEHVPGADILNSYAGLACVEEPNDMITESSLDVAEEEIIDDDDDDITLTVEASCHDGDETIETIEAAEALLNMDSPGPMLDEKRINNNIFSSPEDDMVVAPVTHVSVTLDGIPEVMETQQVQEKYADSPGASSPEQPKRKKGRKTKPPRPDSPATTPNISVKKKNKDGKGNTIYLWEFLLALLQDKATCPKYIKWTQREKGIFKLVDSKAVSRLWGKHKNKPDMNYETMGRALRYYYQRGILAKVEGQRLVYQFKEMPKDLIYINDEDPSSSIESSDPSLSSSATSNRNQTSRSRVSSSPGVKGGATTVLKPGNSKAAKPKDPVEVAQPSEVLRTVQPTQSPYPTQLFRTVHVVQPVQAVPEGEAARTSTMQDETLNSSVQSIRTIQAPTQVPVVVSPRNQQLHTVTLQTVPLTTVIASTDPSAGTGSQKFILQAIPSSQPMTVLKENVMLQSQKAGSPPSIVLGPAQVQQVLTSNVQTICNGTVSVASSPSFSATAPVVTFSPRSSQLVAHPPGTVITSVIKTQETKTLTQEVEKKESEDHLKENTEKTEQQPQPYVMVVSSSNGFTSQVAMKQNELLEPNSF
Method in brief: as §1

EHF = target: T4, EHF (Homo sapiens, UniProt Q9NZC4 1-300)
T4 sequence: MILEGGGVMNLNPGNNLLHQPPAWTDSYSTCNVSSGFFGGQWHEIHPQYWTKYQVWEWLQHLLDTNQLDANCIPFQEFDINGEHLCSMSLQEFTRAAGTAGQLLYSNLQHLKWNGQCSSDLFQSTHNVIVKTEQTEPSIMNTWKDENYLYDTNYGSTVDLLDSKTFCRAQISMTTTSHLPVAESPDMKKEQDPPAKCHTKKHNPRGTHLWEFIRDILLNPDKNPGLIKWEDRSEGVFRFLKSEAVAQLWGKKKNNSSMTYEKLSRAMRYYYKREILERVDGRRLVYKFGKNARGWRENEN
Method in brief: as §1

SPIB = SPIB (Homo sapiens, UniProt Q01892 1-262)
SPIB, sequence (Q01892 whole entry): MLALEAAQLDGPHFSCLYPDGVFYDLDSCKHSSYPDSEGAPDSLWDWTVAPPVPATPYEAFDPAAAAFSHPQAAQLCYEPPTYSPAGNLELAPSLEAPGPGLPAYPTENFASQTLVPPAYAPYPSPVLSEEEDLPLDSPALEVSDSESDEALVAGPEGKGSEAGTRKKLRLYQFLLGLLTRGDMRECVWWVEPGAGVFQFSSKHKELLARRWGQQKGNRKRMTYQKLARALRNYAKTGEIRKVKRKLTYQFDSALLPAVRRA
Method in brief: as §1

ELK3 = target: T5, ELK3 (Homo sapiens, UniProt P41970 1-407)
T5 sequence: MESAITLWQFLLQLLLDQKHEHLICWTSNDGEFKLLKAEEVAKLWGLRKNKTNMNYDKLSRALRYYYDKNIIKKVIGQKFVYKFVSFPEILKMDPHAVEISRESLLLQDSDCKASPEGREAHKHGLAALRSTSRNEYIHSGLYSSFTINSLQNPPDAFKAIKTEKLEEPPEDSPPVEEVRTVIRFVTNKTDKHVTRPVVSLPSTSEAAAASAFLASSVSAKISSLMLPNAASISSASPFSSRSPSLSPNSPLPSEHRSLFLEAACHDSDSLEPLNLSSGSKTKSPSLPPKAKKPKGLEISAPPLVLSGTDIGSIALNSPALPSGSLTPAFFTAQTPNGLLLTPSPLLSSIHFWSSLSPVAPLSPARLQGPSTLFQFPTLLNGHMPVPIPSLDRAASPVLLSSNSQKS
Method in brief: as §1

SPIC = target: T6, SPIC (Homo sapiens, UniProt Q8N5J4 1-248)
T6 sequence: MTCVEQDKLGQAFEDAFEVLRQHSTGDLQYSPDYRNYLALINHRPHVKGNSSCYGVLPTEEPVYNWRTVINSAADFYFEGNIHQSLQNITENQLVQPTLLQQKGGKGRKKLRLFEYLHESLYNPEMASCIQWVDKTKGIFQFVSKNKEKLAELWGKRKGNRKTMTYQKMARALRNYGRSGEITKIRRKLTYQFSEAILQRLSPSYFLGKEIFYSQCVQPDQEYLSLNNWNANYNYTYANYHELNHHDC
Method in brief: as §1

ELF4 = ELF4 (Homo sapiens, UniProt Q99607 1-663)
ELF4, sequence (Q99607 whole entry): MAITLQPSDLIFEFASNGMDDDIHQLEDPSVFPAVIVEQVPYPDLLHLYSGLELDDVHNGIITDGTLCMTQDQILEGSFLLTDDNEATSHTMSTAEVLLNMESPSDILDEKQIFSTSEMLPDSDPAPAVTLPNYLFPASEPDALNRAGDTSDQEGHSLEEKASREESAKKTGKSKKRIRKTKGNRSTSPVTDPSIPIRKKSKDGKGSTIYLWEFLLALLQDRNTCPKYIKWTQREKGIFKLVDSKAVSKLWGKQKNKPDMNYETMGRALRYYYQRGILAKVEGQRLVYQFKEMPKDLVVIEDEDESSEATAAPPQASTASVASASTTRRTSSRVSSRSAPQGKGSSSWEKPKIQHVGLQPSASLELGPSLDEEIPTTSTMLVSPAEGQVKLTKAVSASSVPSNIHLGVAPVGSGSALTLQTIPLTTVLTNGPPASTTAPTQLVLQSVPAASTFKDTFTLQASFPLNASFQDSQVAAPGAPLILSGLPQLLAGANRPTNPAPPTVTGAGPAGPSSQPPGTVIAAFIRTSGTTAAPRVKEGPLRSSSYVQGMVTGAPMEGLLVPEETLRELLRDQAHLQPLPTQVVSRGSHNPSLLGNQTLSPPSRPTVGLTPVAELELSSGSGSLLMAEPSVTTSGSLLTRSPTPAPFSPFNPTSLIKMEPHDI
Method in brief: as §1

ELK4 = target: T7, ELK4 (Homo sapiens, UniProt P28324-2 1-405)
T7 sequence: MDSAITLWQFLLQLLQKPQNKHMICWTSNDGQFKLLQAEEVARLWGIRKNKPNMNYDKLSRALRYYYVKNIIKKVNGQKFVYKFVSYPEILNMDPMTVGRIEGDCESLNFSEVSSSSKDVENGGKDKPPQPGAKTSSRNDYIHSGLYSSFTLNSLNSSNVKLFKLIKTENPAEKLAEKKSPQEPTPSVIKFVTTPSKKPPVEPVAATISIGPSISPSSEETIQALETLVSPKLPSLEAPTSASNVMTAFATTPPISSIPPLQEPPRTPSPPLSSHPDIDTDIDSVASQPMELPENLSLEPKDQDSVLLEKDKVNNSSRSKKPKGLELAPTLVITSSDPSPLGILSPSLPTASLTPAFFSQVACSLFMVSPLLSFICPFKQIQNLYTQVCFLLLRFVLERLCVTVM
Method in brief: as §1

ELF3 = target: T8, ELF3 (Homo sapiens, UniProt P78545 1-371)
T8 sequence: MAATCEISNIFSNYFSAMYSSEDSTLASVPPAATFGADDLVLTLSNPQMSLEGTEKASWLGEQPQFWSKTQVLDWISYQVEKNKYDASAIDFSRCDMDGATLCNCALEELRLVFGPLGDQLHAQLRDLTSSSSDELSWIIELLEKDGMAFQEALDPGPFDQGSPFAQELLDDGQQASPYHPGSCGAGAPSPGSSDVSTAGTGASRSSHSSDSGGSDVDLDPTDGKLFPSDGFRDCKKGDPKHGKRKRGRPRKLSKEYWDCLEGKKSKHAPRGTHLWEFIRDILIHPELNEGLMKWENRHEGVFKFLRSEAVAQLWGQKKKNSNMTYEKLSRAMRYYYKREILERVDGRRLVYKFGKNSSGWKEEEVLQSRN
Method in brief: as §1

ETV1 = ETV1 (Homo sapiens, UniProt P50549 1-477)
ETV1, sequence (P50549 whole entry): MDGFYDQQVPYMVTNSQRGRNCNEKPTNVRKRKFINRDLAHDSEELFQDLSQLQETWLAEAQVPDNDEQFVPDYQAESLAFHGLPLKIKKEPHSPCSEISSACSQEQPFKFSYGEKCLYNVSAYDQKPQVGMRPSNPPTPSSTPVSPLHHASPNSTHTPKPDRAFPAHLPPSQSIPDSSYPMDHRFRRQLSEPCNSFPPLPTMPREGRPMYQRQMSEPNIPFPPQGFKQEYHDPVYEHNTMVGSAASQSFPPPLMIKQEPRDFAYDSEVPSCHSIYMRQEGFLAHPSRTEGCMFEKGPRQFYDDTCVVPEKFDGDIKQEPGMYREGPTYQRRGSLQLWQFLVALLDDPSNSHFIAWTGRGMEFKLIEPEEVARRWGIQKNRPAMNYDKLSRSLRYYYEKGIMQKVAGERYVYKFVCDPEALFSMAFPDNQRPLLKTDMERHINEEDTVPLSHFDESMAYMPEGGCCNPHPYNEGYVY
Method in brief: as §1

ERF = target: T9, ERF (Homo sapiens, UniProt P50548 1-548)
T9 sequence: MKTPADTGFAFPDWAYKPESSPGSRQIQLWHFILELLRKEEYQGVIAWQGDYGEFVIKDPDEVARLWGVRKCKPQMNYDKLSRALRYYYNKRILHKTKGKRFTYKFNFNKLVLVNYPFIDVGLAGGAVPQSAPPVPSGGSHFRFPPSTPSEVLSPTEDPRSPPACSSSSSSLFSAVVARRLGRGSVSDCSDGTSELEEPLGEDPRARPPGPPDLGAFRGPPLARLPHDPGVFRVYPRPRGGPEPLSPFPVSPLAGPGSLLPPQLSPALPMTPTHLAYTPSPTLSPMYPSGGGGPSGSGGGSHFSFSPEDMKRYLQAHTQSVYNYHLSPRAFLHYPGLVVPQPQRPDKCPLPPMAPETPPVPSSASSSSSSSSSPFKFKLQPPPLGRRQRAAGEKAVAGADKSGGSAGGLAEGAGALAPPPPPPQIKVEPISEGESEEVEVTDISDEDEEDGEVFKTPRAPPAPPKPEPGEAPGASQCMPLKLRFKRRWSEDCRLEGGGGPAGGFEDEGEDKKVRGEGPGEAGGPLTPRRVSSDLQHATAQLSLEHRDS
Method in brief: as §1

ETV3L = target: T10, ETV3L (Homo sapiens, UniProt Q6ZN32 1-361)
T10 sequence: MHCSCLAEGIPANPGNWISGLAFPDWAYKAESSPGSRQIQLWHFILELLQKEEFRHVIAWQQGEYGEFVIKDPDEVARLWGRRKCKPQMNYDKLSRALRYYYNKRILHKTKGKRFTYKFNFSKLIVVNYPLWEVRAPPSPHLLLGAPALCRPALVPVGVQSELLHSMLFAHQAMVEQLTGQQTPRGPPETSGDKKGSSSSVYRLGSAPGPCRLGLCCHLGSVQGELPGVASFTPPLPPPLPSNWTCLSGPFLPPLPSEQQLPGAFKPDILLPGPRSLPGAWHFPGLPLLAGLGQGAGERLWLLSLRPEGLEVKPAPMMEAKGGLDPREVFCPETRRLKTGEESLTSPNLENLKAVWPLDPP
Method in brief: as §1

ETS2 = target: T11, ETS2 (Homo sapiens, UniProt P15036 1-469)
T11 sequence: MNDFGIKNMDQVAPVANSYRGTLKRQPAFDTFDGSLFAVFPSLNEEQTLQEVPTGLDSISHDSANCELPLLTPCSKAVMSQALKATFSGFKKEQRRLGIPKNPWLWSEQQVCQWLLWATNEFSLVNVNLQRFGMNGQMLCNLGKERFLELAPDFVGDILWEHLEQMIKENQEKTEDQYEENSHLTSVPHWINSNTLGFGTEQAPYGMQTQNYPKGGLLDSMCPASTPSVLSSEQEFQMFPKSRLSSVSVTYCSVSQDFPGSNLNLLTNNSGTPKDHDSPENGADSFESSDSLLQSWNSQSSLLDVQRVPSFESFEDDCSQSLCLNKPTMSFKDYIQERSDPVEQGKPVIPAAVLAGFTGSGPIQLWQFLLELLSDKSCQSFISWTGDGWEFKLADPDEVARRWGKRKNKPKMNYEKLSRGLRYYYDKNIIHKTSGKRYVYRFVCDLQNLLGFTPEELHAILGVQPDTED
Method in brief: as §1

ETV7 = target: T12, ETV7 (Homo sapiens, UniProt Q9Y603 1-341)
T12 sequence: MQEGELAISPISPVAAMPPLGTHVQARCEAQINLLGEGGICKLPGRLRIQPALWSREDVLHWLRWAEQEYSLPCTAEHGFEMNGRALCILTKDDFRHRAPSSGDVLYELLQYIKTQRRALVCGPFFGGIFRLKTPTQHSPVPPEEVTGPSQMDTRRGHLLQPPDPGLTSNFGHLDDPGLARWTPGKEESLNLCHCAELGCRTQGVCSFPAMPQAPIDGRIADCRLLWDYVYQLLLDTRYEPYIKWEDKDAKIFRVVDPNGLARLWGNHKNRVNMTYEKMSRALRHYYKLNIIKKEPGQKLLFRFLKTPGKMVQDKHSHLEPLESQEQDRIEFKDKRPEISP
Method in brief: as §1

ETV3 = target: T13, ETV3 (Homo sapiens, UniProt P41162-2 1-143)
T13 sequence: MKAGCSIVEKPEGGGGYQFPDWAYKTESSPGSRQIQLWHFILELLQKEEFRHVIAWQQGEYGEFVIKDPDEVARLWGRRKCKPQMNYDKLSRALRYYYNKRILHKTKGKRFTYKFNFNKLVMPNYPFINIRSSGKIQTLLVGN
Method in brief: as §1

ETV6 = ETV6 (Homo sapiens, UniProt P41212 1-452)
ETV6, sequence (P41212 whole entry): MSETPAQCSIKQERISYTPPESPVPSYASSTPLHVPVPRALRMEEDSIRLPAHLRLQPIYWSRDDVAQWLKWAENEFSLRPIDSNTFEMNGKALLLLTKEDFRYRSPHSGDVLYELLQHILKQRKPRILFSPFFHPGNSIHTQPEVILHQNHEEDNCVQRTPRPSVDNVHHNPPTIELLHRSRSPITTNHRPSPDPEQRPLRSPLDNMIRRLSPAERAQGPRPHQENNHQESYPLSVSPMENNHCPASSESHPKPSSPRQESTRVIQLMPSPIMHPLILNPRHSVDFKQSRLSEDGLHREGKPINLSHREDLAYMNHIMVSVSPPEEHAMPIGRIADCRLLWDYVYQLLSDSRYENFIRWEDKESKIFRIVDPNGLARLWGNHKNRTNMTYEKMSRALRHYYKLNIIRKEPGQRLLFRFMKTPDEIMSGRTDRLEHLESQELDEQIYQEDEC
Method in brief: as §1

In the case of GCCGCT, the binding signal (FLI1) is reported as 1.09 fold enrichment (6-mer frequency, TF over GST control), the binding signal (ELK1) is reported as 1.08 fold enrichment (6-mer frequency, TF over GST control) and the binding signal (ERG) is reported as 1.07 fold enrichment (6-mer frequency, TF over GST control). The binding signal (ELF1) was 1.12 fold enrichment (6-mer frequency, TF over GST control), the binding signal (EHF) was 1.04 fold enrichment (6-mer frequency, TF over GST control) and the binding signal (SPIB) was 1.1 fold enrichment (6-mer frequency, TF over GST control). The binding signal (ELK3) was 1.06 fold enrichment (6-mer frequency, TF over GST control), the binding signal (SPIC) was 1.19 fold enrichment (6-mer frequency, TF over GST control) and the binding signal (ELF4) was 1.14 fold enrichment (6-mer frequency, TF over GST control). The binding signal (ELK4) was 1.1 fold enrichment (6-mer frequency, TF over GST control), the binding signal (ELF3) was 1.1 fold enrichment (6-mer frequency, TF over GST control) and the binding signal (ETV1) was 1.15 fold enrichment (6-mer frequency, TF over GST control). The binding signal (ERF) was 1.23 fold enrichment (6-mer frequency, TF over GST control), the binding signal (ETV3L) was 1.01 fold enrichment (6-mer frequency, TF over GST control) and the binding signal (ETS2) was 1.09 fold enrichment (6-mer frequency, TF over GST control). The binding signal (ETV7) was 1.05 fold enrichment (6-mer frequency, TF over GST control), the binding signal (ETV3) was 1.03 fold enrichment (6-mer frequency, TF over GST control) and the binding signal (ETV6) was 1.04 fold enrichment (6-mer frequency, TF over GST control).
